Targets with a hit are over-represented here; the source holds about 7,900 in all. About 0.6% of all pairs of compound and target were hits.
How the values were obtained:
Experiment in all cases: log2 fold change, soluble protein after heating vs DMSO (PISA); higher = thermal stabilisation; K562 cells, 10 uM, 30 min; active = over 0.2 and 3.5 SD of the protein, either way, in both replicates (recomputed)
[1] = compound: CS(=O)(=O)c1ccc(-c2cnc(N)c(C(=O)Nc3ccccc3)n2)cc1
How it was run: (§1)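 For each measurement, 10 μM compound was applied for 30 min to K562 cells at 2×10^6 cells/mL. Aliquots were heated for 3 min across 48°C-58°C, pooled, and extracted in PBS with 0.5% NP-40 at 4°C; the supernatant after 21,000xg for 90 min was soluble protein. This was quantified by TMTpro 16plex LC-MS/MS with channel sums equalised, and thermal stability was reported relative to control samples from duplicates, on a log2 fold-change scale.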

crizotinib = compound: C[C@@H](Oc1cc(-c2cnn(C3CCNCC3)c2)cnc1N)c1c(Cl)ccc(F)c1Cl [crizotinib]
How it was run: as §1

[2] = compound: C[C@@H]1COCCN1C2=NC(=NC(=C2)C3(CC3)S(=O)(=O)C)C4=C5C=CNC5=CC=C4
How it was run: as §1

[3] = compound: C[C@H](C1=CC=C(C=C1)C(=O)NC2=C3C=CNC3=NC=C2)N
How it was run: as §1

duvelisib = compound: C[C@H](Nc1ncnc2nc[nH]c12)c1cc2cccc(Cl)c2c(=O)n1-c1ccccc1 [duvelisib]
How it was run: as §1

gandotinib = compound: Cc1cc(Nc2cc(CN3CCOCC3)c3nc(C)c(Cc4ccc(Cl)cc4F)n3n2)n[nH]1 [gandotinib]
How it was run: as §1

tozasertib = compound: Cc1cc(Nc2cc(N3CCN(C)CC3)nc(Sc3ccc(NC(=O)C4CC4)cc3)n2)n[nH]1 [tozasertib]
How it was run: as §1

[4] = compound: Cc1cc(SCc2sc(-c3ccc(C(F)(F)F)cc3)nc2C)ccc1OCC(=O)O
How it was run: as §1

doramapimod = compound: Cc1ccc(-n2nc(C(C)(C)C)cc2NC(=O)Nc2ccc(OCCN3CCOCC3)c3ccccc23)cc1 [doramapimod]
How it was run: as §1

ispinesib = compound: Cc1ccc(C(=O)N(CCCN)[C@@H](c2nc3cc(Cl)ccc3c(=O)n2Cc2ccccc2)C(C)C)cc1 [ispinesib]
How it was run: as §1

bafetinib = compound: Cc1ccc(NC(=O)c2ccc(CN3CC[C@H](N(C)C)C3)c(C(F)(F)F)c2)cc1Nc1nccc(-c2cncnc2)n1 [bafetinib]
How it was run: as §1

[5] = compound: Cc1cccc(CC(=O)N2CCc3c2ccc(-c2cn(C)c4ncnc(N)c24)c3F)n1
How it was run: as §1

nilotinib = compound: Cc1cn(-c2cc(NC(=O)c3ccc(C)c(Nc4nccc(-c5cccnc5)n4)c3)cc(C(F)(F)F)c2)cn1 [nilotinib]
How it was run: as §1

[6] = compound: Cc1nc(Nc2n[nH]c3c2CN(C(=O)N[C@H](CN(C)C)c2ccccc2)C3(C)C)c2sccc2n1
How it was run: as §1

dasatinib = compound: Cc1nc(Nc2ncc(C(=O)Nc3c(C)cccc3Cl)s2)cc(N2CCN(CCO)CC2)n1 [dasatinib]
How it was run: as §1

[7] = compound: Cc1ncc(-c2ccnc(Nc3ccc(S(C)(=O)=O)cc3)n2)n1C(C)C
How it was run: as §1

[8] = compound: Cn1cc(-c2ccc3c(c2)CCN3C(=O)Cc2cccc(C(F)(F)F)c2)c2c(N)ncnc21
How it was run: as §1

[9] = compound: Cn1cc(-c2ccc3nnc(C(F)(F)c4ccc5ncccc5c4)n3n2)cn1
How it was run: as §1

tipifarnib = compound: Cn1cncc1[C@@](N)(c1ccc(Cl)cc1)c1ccc2c(c1)c(-c1cccc(Cl)c1)cc(=O)n2C [tipifarnib]
How it was run: as §1

mubritinib = compound: FC(F)(F)c1ccc(/C=C/c2nc(COc3ccc(CCCCn4ccnn4)cc3)co2)cc1 [mubritinib]
How it was run: as §1

Measured: log2 fold change

MORF4L2 (UniProt Q15014)
UniProt Q15014, sequence (Q15014 whole entry, looked up): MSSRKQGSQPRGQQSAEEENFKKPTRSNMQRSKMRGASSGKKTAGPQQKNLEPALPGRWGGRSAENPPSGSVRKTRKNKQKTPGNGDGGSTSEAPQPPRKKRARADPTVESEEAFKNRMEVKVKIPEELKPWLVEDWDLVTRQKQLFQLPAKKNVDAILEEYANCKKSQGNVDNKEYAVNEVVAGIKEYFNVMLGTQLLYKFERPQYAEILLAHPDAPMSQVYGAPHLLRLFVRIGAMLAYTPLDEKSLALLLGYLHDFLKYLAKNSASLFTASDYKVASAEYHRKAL
active: [2] -0.275
inactive: [1] -0.085 | crizotinib 0.013 | [3] 0.053 | duvelisib -0.201 | gandotinib 0.085 | tozasertib -0.007 | [4] -0.012 | doramapimod 0.035 | ispinesib 0.011 | bafetinib 0.026 | [5] -0.055 | nilotinib 0.009 | [6] 0.01 | dasatinib 0.045 | [7] -0.005 | [8] -0.087 | [9] -0.131 | tipifarnib 0.059 | mubritinib -0.076

OSTC (UniProt Q9NRP0)
UniProt Q9NRP0, sequence (Q9NRP0 whole entry, looked up): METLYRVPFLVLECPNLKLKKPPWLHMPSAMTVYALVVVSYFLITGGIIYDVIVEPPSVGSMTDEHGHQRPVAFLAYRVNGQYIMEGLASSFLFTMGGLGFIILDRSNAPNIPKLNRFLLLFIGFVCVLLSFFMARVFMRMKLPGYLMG
inactive: [1] 0.044 | crizotinib -0.047 | [2] 0.132 | [3] -0.089 | duvelisib 0.041 | gandotinib -0.112 | tozasertib -0.001 | [4] -0.042 | doramapimod 0.028 | ispinesib -0.117 | bafetinib -0.137 | [5] 0.027 | nilotinib -0.047 | [6] -0.013 | dasatinib -0.059 | [7] -0.029 | [8] 0.057 | [9] 0.069 | tipifarnib -0.013 | mubritinib 0.044

NEDD4L (UniProt Q96PU5)
UniProt Q96PU5, sequence (Q96PU5 whole entry, looked up): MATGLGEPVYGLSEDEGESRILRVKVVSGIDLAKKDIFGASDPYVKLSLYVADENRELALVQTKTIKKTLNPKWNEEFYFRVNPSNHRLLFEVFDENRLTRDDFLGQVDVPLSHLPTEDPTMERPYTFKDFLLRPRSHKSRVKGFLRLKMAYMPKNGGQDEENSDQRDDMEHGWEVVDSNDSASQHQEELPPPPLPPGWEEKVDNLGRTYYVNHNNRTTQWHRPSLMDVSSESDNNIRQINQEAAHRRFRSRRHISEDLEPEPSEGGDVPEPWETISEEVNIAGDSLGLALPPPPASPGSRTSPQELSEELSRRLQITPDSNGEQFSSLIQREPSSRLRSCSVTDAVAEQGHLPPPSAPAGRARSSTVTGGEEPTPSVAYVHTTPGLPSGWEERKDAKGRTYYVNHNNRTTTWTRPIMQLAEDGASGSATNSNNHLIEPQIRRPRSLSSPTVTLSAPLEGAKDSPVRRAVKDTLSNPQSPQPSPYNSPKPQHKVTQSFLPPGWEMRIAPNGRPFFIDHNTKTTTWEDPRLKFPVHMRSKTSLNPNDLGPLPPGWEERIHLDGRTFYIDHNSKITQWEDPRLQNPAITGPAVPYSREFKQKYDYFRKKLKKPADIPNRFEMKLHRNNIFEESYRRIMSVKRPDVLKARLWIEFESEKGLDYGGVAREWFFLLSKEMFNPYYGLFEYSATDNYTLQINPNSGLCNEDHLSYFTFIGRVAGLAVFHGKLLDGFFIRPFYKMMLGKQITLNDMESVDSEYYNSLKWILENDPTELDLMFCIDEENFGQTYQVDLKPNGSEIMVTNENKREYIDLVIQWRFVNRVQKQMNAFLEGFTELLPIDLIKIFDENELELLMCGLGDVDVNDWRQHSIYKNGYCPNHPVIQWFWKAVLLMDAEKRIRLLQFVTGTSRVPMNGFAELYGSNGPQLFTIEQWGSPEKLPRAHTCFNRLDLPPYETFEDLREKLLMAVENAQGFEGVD
inactive: [1] 0.015 | crizotinib -0.005 | [2] -0.071 | [3] -0.105 | duvelisib 0 | gandotinib 0.015 | tozasertib 0.088 | [4] 0.083 | doramapimod 0.026 | ispinesib -0.037 | bafetinib -0.037 | [5] -0.062 | nilotinib 0.015 | [6] -0.134 | dasatinib -0.103 | [7] 0.031 | [8] -0.097 | [9] -0.078 | tipifarnib -0.022 | mubritinib 0.01

NSMCE2 (UniProt Q96MF7)
UniProt Q96MF7, sequence (Q96MF7 whole entry, looked up): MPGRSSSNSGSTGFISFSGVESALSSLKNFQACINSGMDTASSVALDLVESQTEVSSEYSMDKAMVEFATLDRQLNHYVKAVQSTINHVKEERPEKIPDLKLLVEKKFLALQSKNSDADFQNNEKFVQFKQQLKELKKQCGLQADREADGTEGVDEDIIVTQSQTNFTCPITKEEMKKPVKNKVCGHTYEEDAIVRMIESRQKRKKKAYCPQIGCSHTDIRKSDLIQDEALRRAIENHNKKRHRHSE
inactive: [1] 0.001 | crizotinib 0.051 | [2] -0.038 | [3] -0.024 | duvelisib -0.011 | gandotinib -0.131 | tozasertib 0.043 | [4] -0.042 | doramapimod 0.004 | ispinesib 0.044 | bafetinib -0.059 | nilotinib 0.014 | [6] -0.202 | dasatinib 0.025 | [7] 0.016 | [8] 0.016 | [9] -0.104 | tipifarnib 0.008 | mubritinib 0.009
active: [5] 0.282

NFATC3 (UniProt Q12968)
inactive: [1] -0.06 | crizotinib -0.179 | [2] 0.014 | [3] -0.04 | duvelisib -0.012 | gandotinib -0.161 | tozasertib -0.039 | [4] 0.091 | doramapimod 0.066 | ispinesib 0.256 | bafetinib 0.041 | [5] -0.064 | nilotinib -0.121 | [6] -0.316 | dasatinib -0.042 | [7] -0.3 | [8] -0.073 | [9] 0.191 | tipifarnib 0.01 | mubritinib -0.01

NDUFA6 (UniProt P56556)
UniProt P56556, sequence (P56556 whole entry, looked up): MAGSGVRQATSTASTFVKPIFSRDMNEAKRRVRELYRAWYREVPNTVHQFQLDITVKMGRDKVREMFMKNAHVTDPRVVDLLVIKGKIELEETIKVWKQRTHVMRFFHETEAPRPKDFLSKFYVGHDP
inactive: [1] 0.012 | crizotinib -0.044 | [2] 0.172 | [3] -0.078 | duvelisib 0.017 | gandotinib -0.22 | tozasertib -0.009 | [4] 0.098 | doramapimod -0.004 | ispinesib 0 | bafetinib 0.128 | [5] 0.301 | nilotinib -0.151 | [6] 0.021 | dasatinib -0.088 | [7] 0.027 | [8] 0.089 | [9] 0.081 | tipifarnib -0.173 | mubritinib 0.184

NAA38 isoform 2 (UniProt Q9BRA0)
UniProt Q9BRA0, sequence (Q9BRA0 whole entry, looked up): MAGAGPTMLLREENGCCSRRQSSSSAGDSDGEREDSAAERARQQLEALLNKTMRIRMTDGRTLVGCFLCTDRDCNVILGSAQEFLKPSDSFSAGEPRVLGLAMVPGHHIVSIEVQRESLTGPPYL
inactive: [1] 0.012 | crizotinib -0.052 | [2] 0.099 | [3] 0.018 | duvelisib 0.124 | gandotinib -0.004 | tozasertib -0.013 | [4] 0.015 | doramapimod -0.02 | ispinesib -0.064 | bafetinib 0 | [5] -0.019 | nilotinib -0.128 | [6] 0.052 | dasatinib -0.051 | [7] -0.066 | [8] 0.028 | [9] -0.047 | tipifarnib -0.039 | mubritinib -0.03

MIS12 (UniProt Q9H081)
UniProt Q9H081, sequence (Q9H081 whole entry, looked up): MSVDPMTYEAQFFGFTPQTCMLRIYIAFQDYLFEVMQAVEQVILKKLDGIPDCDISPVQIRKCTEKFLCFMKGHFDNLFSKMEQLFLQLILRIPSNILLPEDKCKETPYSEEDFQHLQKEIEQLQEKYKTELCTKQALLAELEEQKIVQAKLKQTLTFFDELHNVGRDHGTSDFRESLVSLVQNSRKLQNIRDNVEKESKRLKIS
inactive: [1] 0.016 | crizotinib -0.064 | [2] -0.03 | [3] -0.099 | duvelisib 0.037 | gandotinib -0.012 | tozasertib 0.153 | [4] 0.009 | doramapimod -0.019 | ispinesib -0.034 | bafetinib -0.05 | [5] 0.017 | nilotinib -0.062 | [6] -0.048 | dasatinib -0.114 | [7] 0.037 | [8] -0.028 | [9] 0.005 | tipifarnib 0.016 | mubritinib 0.071

PAFAH1B2 (UniProt P68402)
UniProt P68402, sequence (P68402 whole entry, looked up): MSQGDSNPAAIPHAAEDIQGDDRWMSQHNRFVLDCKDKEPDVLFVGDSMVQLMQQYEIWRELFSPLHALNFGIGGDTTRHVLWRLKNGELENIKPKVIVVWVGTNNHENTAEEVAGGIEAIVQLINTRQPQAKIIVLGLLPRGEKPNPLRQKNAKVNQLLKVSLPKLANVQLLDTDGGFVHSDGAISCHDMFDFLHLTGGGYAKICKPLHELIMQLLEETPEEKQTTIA
inactive: [1] 0.016 | crizotinib -0.017 | [2] -0.13 | [3] -0.054 | duvelisib 0.086 | gandotinib 0.16 | tozasertib -0.072 | [4] -0.066 | doramapimod 0.022 | ispinesib -0.002 | bafetinib -0.025 | [5] 0.035 | nilotinib 0.067 | [6] -0.121 | dasatinib -0.011 | [7] -0.075 | [8] 0.024 | [9] 0.003 | tipifarnib 0.188 | mubritinib 0.092

P4HA2 (UniProt O15460)
UniProt O15460, sequence (O15460 whole entry, looked up): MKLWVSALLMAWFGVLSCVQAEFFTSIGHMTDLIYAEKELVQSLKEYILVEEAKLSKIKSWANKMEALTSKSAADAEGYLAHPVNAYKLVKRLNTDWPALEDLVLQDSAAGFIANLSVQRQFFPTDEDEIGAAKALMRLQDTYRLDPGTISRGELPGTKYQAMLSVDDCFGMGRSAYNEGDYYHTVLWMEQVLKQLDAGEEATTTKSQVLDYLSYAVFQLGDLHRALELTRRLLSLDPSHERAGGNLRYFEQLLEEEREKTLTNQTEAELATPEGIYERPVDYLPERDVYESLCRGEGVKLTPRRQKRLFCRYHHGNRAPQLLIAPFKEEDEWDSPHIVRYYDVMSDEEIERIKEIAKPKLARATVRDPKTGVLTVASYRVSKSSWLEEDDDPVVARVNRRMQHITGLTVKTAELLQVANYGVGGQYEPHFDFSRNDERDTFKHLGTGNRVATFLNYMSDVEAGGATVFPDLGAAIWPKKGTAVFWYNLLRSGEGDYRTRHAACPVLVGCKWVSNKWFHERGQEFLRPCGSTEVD
active: [2] -0.627
inactive: [1] 0.079 | crizotinib 0.023 | [3] 0.178 | duvelisib 0.037 | gandotinib 0.021 | tozasertib -0.005 | [4] 0.053 | doramapimod 0.069 | ispinesib -0.088 | bafetinib 0.012 | [5] -0.007 | nilotinib 0.056 | [6] 0.04 | dasatinib -0.057 | [7] -0.008 | [8] -0.102 | [9] -0.02 | tipifarnib 0.007 | mubritinib -0.059

NME1 isoform 2 (UniProt P15531)
UniProt P15531, sequence (P15531 whole entry, looked up): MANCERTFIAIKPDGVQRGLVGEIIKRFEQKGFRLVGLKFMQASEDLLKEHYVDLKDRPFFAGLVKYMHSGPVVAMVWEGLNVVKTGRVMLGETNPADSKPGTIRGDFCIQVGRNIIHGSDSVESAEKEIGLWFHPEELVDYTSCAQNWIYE
inactive: [1] 0.013 | crizotinib 0.012 | [2] 0.161 | [3] 0.01 | duvelisib 0.38 | gandotinib -0.144 | tozasertib -0.07 | [4] 0.195 | doramapimod -0.015 | ispinesib 0 | bafetinib 0.011 | [5] -0.175 | nilotinib -0.115 | [6] 0.182 | dasatinib -0.286 | [7] -0.003 | [8] 0.088 | [9] -0.013 | tipifarnib 0.06 | mubritinib -0.103

NDUFA4 (UniProt O00483)
UniProt O00483, sequence (O00483 whole entry, looked up): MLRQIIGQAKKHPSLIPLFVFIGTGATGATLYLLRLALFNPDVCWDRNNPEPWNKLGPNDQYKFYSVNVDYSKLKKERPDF
inactive: [1] -0.045 | crizotinib 0.138 | [2] 0.162 | [3] -0.055 | duvelisib 0.142 | gandotinib -0.099 | tozasertib 0.025 | [4] 0.022 | doramapimod 0.034 | ispinesib 0.204 | bafetinib -0.043 | [5] 0.014 | nilotinib 0.024 | [6] 0.02 | dasatinib 0.032 | [7] -0.074 | [8] 0.039 | [9] 0.239 | tipifarnib 0.054 | mubritinib 0.018

PAK1 isoform 2 (UniProt Q13153)
UniProt Q13153, sequence (Q13153 whole entry, looked up): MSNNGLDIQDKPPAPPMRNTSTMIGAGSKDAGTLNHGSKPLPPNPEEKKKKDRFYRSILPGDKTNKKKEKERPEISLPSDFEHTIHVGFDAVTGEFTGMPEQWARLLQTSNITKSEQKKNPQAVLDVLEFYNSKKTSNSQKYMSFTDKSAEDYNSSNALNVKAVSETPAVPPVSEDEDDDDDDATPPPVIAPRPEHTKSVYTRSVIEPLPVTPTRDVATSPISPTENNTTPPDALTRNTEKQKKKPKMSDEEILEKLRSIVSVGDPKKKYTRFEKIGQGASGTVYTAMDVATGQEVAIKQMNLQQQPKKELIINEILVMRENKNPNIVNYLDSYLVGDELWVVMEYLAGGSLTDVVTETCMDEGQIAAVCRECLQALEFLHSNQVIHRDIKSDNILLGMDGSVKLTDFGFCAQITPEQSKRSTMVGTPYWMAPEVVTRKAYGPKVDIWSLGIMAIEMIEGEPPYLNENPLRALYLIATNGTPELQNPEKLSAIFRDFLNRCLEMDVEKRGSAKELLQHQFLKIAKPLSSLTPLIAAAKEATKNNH
inactive: [1] 0.009 | crizotinib 0.054 | [2] 0.063 | duvelisib 0.09 | gandotinib -0.098 | tozasertib -0.076 | [4] 0.056 | doramapimod -0.155 | ispinesib 0.084 | bafetinib -0.017 | [5] 0.04 | nilotinib 0.03 | [6] 0.036 | dasatinib -0.025 | [7] -0.027 | [8] 0.041 | [9] 0.035 | tipifarnib -0.004 | mubritinib 0.015
active: [3] -0.308

MITD1 (UniProt Q8WV92)
UniProt Q8WV92, sequence (Q8WV92 whole entry, looked up): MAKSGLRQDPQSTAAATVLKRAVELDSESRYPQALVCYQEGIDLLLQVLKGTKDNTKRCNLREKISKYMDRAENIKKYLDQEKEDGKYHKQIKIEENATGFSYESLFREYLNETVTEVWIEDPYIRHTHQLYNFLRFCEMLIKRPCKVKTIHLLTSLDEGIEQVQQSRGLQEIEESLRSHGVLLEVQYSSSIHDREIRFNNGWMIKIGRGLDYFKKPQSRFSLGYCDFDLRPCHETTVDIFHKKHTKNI
inactive: [1] -0.082 | crizotinib -0.271 | [2] -0.055 | [3] 0.133 | duvelisib 0.011 | gandotinib -0.068 | tozasertib -0.075 | [4] -0.147 | doramapimod 0.103 | ispinesib -0.072 | bafetinib -0.217 | [5] -0.006 | nilotinib -0.065 | [6] -0.035 | dasatinib 0.006 | [7] -0.101 | [8] 0.01 | [9] 0.009 | tipifarnib 0.098 | mubritinib -0.108

NCOR1 (UniProt O75376)
inactive: [1] -0.078 | crizotinib 0.017 | [2] 0.15 | [3] -0.064 | duvelisib 0.063 | gandotinib -0.007 | tozasertib 0.004 | [4] -0.061 | doramapimod -0.044 | ispinesib 0.004 | bafetinib -0.009 | [5] -0.056 | nilotinib 0.182 | [6] -0.046 | dasatinib -0.091 | [7] 0.058 | [8] 0.041 | [9] -0.049 | tipifarnib 0.103 | mubritinib 0.041

MORC3 (UniProt Q14149)
UniProt Q14149, sequence (Q14149 whole entry, looked up): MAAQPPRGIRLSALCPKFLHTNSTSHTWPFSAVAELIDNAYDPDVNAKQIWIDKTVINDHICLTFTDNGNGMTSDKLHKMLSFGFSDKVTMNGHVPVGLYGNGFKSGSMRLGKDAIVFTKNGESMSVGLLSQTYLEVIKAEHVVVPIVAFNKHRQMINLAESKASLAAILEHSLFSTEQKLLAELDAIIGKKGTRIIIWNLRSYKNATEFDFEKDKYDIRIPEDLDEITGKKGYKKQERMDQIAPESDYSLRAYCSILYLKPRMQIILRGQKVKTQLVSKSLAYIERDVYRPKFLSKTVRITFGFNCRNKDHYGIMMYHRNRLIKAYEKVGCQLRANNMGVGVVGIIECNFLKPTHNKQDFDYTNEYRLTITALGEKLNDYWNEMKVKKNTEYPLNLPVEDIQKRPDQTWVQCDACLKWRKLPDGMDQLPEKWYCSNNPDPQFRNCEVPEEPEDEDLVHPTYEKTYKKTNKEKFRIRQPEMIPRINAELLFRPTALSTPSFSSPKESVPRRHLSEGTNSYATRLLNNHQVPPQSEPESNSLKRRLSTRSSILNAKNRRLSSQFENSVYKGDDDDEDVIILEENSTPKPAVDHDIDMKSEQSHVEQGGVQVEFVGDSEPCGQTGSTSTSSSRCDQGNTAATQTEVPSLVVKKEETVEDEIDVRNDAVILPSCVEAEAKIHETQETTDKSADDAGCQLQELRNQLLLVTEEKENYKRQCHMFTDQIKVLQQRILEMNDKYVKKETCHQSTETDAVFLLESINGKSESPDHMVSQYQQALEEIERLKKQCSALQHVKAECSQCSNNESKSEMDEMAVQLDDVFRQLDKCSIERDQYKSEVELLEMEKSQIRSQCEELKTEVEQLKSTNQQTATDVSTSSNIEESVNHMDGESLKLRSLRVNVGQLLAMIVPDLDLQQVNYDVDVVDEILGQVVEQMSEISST
inactive: [1] 0.058 | crizotinib 0.052 | [2] 0.197 | [3] -0.106 | duvelisib 0.106 | gandotinib -0.017 | tozasertib 0.185 | [4] 0.122 | doramapimod -0.067 | ispinesib 0.041 | bafetinib -0.014 | [5] 0.009 | nilotinib -0.173 | [6] 0.09 | dasatinib -0.154 | [7] 0.105 | [8] 0.011 | [9] -0.026 | tipifarnib 0.006 | mubritinib -0.212

— the supplement of paper PMC10849652
